Sampled rows, rich in hits. Any-hit rate of the full collection: about 9%.
BAZ2B block: qHTS Assay for Inhibitors of BAZ2B; Bromodomain adjacent to zinc finger domain protein 2B (Homo sapiens), Q9UIF8; AlphaScreen BAZ2B-H3K14Ac peptide displacement; Potency, µM (doses to about 114 µM), most hits filed as inhibitors; actives 4.4% (n = 360,000); AID 504333, 2011; note: nearly all actives have a fitted effect of over 60% in size
Target sequence (Q9UIF8 whole entry, looked up, the tested form may be a part): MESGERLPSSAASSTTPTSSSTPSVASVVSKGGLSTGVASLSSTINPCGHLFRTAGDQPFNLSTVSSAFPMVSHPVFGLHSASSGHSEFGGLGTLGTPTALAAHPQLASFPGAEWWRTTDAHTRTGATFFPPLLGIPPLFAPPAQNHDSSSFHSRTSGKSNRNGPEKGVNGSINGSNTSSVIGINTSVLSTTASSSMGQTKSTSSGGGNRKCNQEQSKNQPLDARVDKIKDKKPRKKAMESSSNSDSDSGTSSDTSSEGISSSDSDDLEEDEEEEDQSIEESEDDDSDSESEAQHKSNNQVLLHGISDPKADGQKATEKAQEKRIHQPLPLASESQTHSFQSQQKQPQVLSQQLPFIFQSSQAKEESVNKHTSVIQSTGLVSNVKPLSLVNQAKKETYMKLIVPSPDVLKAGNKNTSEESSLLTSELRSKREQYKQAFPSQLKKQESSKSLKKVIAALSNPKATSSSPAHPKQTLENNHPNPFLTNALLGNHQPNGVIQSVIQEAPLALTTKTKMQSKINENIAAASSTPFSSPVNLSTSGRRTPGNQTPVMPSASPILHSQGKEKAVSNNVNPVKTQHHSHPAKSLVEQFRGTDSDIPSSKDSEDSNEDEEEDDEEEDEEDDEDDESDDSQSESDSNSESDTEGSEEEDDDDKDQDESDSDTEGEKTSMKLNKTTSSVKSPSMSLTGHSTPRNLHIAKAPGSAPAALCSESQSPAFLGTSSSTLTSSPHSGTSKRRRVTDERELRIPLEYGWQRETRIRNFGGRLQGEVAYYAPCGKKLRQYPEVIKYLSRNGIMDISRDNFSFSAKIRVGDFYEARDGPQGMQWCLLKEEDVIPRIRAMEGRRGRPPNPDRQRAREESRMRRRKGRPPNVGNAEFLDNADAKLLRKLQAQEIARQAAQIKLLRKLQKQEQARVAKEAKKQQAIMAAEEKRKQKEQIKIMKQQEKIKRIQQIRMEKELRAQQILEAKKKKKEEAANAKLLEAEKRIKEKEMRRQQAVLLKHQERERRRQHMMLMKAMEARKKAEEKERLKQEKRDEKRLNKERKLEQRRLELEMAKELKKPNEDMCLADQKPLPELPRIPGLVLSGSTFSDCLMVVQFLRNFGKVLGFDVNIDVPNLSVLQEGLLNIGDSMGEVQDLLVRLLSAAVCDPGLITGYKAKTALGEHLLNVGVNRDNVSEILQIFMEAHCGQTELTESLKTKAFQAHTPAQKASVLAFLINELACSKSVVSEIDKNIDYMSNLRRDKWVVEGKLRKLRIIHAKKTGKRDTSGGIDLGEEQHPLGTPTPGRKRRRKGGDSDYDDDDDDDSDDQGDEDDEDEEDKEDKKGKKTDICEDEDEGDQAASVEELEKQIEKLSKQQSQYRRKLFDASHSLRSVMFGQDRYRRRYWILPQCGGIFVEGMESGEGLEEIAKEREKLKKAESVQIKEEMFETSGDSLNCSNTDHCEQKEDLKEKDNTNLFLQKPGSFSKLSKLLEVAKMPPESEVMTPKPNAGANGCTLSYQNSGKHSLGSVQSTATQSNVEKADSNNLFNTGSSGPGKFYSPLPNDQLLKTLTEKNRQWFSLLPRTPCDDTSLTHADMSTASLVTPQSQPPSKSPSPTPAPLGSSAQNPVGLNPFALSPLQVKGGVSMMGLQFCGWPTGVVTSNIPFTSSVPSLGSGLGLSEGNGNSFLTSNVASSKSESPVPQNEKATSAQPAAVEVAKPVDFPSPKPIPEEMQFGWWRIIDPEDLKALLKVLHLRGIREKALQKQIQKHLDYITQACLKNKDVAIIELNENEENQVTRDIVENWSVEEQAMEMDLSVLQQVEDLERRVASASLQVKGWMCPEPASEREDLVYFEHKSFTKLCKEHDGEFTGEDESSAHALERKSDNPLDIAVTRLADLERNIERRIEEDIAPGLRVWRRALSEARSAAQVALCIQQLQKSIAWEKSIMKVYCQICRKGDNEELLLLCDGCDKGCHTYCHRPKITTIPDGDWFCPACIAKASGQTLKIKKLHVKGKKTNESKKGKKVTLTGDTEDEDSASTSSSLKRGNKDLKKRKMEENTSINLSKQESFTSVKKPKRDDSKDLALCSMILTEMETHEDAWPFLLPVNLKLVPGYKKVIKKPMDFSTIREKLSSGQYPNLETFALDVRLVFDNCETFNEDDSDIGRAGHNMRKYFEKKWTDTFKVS
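In this displacement format the biotinylated H3(5-23) peptide acetylated at Lys14 serves as ligand at 50 nM, with BAZ2B at 50 nM in PBS pH 7.4 containing 0.01% Tween-20. Donor and acceptor beads are 10 ug/mL final.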
PLK1 PBD inh: qHTS for Inhibitors of PLK1-PDB (polo-like kinase 1 - polo-box domain): Primary Screen; Plk1 PBD binding of FITC phosphopeptide, fluorescence polarization; Potency, µM, actives largely listed as inhibitors; actives 2.8% (n = 360,000); AID 720504, 2013; note: series mostly up to about 57 µM; nearly all actives have a fitted effect of over 65% in size
12-LOX inh: Primary qHTS assay for inhibitors of human arachidonate 12S-lipoxygenase (ALOX12): Round 2; Polyunsaturated fatty acid lipoxygenase ALOX12 (Homo sapiens), P18054; purified 12hLO, xylenol orange hydroperoxide absorbance; Potency, µM (titrated, usually from 108 µM), most hits filed as inhibitors; actives 1.1% (n = 580,000); AID 1671190, 2021
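Purified human 12hLO at 150 nM in 25 mM Hepes, 0.01% Triton X-100, pH 7.0, preincubated 15 min at room temperature with compound. Reaction started with 40 uM arachidonic acid, 30 min at room temperature. Hydroperoxide measured by Fe-xylenol orange, 573/405 nm absorbance ratio.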
G9a inh: qHTS Assay for Inhibitors of Histone Lysine Methyltransferase G9a; AID 504332, 2011; Potency, µM (series often up to 102 µM), hits mostly inhibitors; G9a H3K9 monomethylation, AlphaScreen, 2 h; actives 8.8% (n = 350,000); Histone-lysine N-methyltransferase EHMT2 (Homo sapiens), Q96KQ7; note: nearly all actives have a fitted effect of over 75% in size
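Methyltransferase reactions run at room temperature for 2 h (20 nM enzyme, 500 nM biotin-H3K9 peptide, 20 uM SAM) after a 15 min compound preincubation; product detected by AlphaScreen beads and anti-H3K9me1 antibody.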
HP1b chromo inh: HTS for Inhibitors of HP1-beta Chromodomain Interactions with Methylated Histone Tails; Potency, µM (top dose mostly 114 µM), most hits filed as inhibitors; actives 0.56% (n = 390,000); AlphaScreen HP1-beta / biotin-H3K9me3 peptide binding; Chromobox protein homolog 1 (Homo sapiens), P83916; note: nearly all actives have a fitted effect of over 70% in size
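AlphaScreen: HP1-beta (50 nM) preformed 30 min with biotin-H3(1-18)K9me3 peptide (50 nM) in PBS pH 7.4, 0.01% Tween-20. Compound added for 30 min at RT, then streptavidin donor/nickel chelate acceptor beads (10 ug/mL) for 30 min.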
JMJD2A Tudor inh: qHTS Assay for Inhibitors of JMJD2A-Tudor Domain; actives 4.4% (n = 390,000); Potency, µM (highest dose often 114 µM), hits mostly inhibitors; AlphaScreen JMJD2A-Tudor / H3K4me3 peptide binding; Lysine-specific demethylase 4A (Homo sapiens), O75164; note: nearly all actives have a fitted effect of over 50% in size
TbPYK confirm: qHTS of Trypanosoma Brucei Inhibitors: Confirmatory Assay for Cherry-picked Compounds; shares compounds with PLK1 PBD inh; recombinant TbPYK, Kinase-Glo ATP luminescence; Potency, µM (highest dose often 76.9 µM), most hits filed as inhibitors; actives 67% (n = 890); note: nearly all actives have a fitted effect of over 70% in size
TbPYK orthogonal: qHTS of Trypanosoma Brucei Inhibitors: Orthogonal Assay for Cherry-picked Compounds. shares compounds with PLK1 PBD inh. recombinant TbPYK, ADP-Glo luminescence, 60 min. Potency, µM (series often up to 76.9 µM), hits mostly inhibitors. actives 62% (n = 890); note: nearly all actives have a fitted effect of over 75% in size
A number is an active result; – = inactive; ? = inconclusive; · = no result given; [ ] = dose if it differs, or a comment. Calls come from the whole dose curve; as a rule, active = well fitted curve in the direction sought with a large enough effect; inconclusive = small, poorly fitted or top-dose-only effect, or another doubt; inactive = no such curve, though single readings can be large; an effect the other way counts as inactive or inconclusive.

SMILES	BAZ2B block	PLK1 PBD inh	12-LOX inh	G9a inh	HP1b chromo inh	JMJD2A Tudor inh	TbPYK confirm	TbPYK orthogonal
CCOc1ccc2nc(NC(=O)C3=NNC(=O)CC3)sc2c1	–	–	–	–	–	–	·	·
CCc1cc2c(cc3c(=O)n(CC(=O)NC4CCC(C)CC4)ncn32)s1 (stereo not drawn)	–	·	–	–	–	–	·	·
CCN(CC)C(=O)c1c(-c2ccccc2)oc2ccc(OC)cc12	–	–	–	–	–	–	·	·
CC1(C)Cc2c(c(N3CCOCC3)nc3sc(C(=O)N4CCCCC4)c(N)c23)CO1	–	?	?	4.5µM	–	?	0.4µM	2.5µM
COc1cccc(/C=N/Nc2ccc([N+](=O)[O-])cc2)c1O	–	–	–	?	–	–	·	·
CCn1c(C(=O)N2CCCC(C(=O)NCCc3ccc(C)cc3)C2)cc2sccc21 (stereo not drawn)	–	–	–	–	–	–	16µM	32µM
CC(=O)N1N=C(c2ccc(Cl)cc2)CC1c1ccc([N+](=O)[O-])cc1 (stereo not drawn)	–	–	–	·	–	–	·	·
Clc1cccc(Cc2c(-c3ccco3)nc3ccc(Cl)cn23)c1	·	12µM	22µM	·	·	·	11µM	13µM
COC(=O)c1ccc2nc(-c3ccco3)c(Cc3ccc(C)cc3)n2c1	·	–	?	·	·	·	20µM	25µM
CCc1nc2ccccc2c(=O)n1NC(=O)c1c(O)c2ccccc2n(CC)c1=O	–	–	–	–	–	–	·	·
CSc1ccccc1NC(=O)Cn1nc([N+](=O)[O-])c(Cl)c1C	–	?	–	·	–	–	20µM	20µM
COCCN(C)S(=O)(=O)c1cccc(C(=O)NC(C)C2=CCCCC2)c1 (stereo not drawn)	·	·	–	·	·	·	·	·
O=C(NCc1ccccn1)c1cccc(NS(=O)(=O)c2ccccc2F)c1	–	?	–	–	–	–	·	·
Cc1oc2c(c(C)cc3oc(=O)c(CC(=O)NCc4ccccc4)c(C)c32)c1C	–	·	–	–	–	–	·	·
Nc1ccc2c(c1)C(=O)C(=O)c1ccccc1-2	?	1.5µM	?	–[0.501 µM]	20µM	?	14µM	?
CCCc1cc(=O)oc2cc(C)cc(OC(=O)c3ccco3)c12	–	–	–	–[12.7 µM]	–	–	–	–
Cc1nnc(N(Cc2ccco2)C(=O)c2ccc(C#N)cc2)s1	–	–	–	–	–	–	·	·
O=C(c1ccccc1)c1ccccc1N1C(=O)C=CC1=O	–	3.4µM	7.9µM	0.79µM	11µM	18µM	4µM	4µM
O=C(O)c1ccc2nc(-c3ccco3)c(-c3ccco3)nc2c1	10µM	12µM	?	–[12.7 µM]	?	25µM	14µM	16µM
Cc1c(Br)c(O)c(Br)c2sc(=O)oc12	?	27µM	–	3.5µM	28µM	45µM	?	?
Fc1cccc(/C=N/Nc2nccnc2Cl)c1	–	–	–	–	–	–	?	–
COC(CNC(=O)c1ccc(Cn2c(=S)[nH]c3cc4c(cc3c2=O)OCO4)cc1)OC	?	–	?	?	–	22µM	2µM	2.5µM
O=C(Oc1ccc(N2C(=O)CCC2=O)cc1)c1ccccc1Cl	–	–	–	–	–	–	·	·
Cc1c(O)c(CN(C)C)cc2c1oc(=O)c1ccccc12	–	–	–	?	–	–	·	·
Cn1c(O)c(N=NC(=O)CNC(=O)c2ccccc2)c2ccccc21	–	–	–	–	–	–	·	·
SMILES	BAZ2B block	PLK1 PBD inh	12-LOX inh	G9a inh	HP1b chromo inh	JMJD2A Tudor inh	TbPYK confirm	TbPYK orthogonal
CCOC(=O)N1CCN(C(=O)CSc2nnc(-c3ccccc3OC)o2)CC1	–	–	–	–	–	–	·	·
COCC(=O)N[C@H]1C[C@@H]2C(=O)N[C@H]3CCN(C(=O)c4cccn4C)[C@@H]3C(=O)N2C1	·	·	–	·	·	·	·	·
COc1cccc(/C=N/n2c(N)nc3ccccc32)c1OC	–	–	–	–[12.7 µM]	–	–	·	·
CCN1CC(CN(C)Cc2nc(Cc3cccc(F)c3)no2)CC1=O (stereo not drawn)	·	·	–	·	·	·	·	·
CCOC(=O)C(=C1Nc2ccccc2N1)n1c(-c2ccco2)nc2ccccc21	·	?	?	·	·	·	–	35µM
O=C1/C(=C\c2ccncc2)CCc2ccccc21	–	–	–	–[2.33 µM]	–	–	?	–
O=C(Nc1ccc(N2CCCCC2)cc1)c1ccc(F)cc1F	–	–	–	·	–	–	·	·
Cc1ccc2c(c1)C(N1CCCC1=O)CC(c1ccco1)N2 (stereo not drawn)	–	?	?	10µM	–	–[11.4 µM]	–	–
Cc1ccc(O)c(NC2=C(Cl)C(=O)N(Cc3ccccc3)C2=O)c1	45µM	3µM	5.6µM	6.3µM	16µM	4µM	16µM	20µM
O=C(Nc1ccccc1)N1CCn2c(nnc2-c2ccccc2)C1	·	·	–	·	·	·	·	·
CCCN1CCN(C(=O)c2ccc(-c3ccc([N+](=O)[O-])cc3)o2)CC1	–	?	?	?	–	–	?	?
CCN1c2cc(C(=O)Nc3ccc(F)c(F)c3)ccc2C(=O)N2CCCC21 (stereo not drawn)	·	·	–	·	·	·	·	·
COC(=O)c1ccc2nc(-c3ccco3)c(Cc3cccc(F)c3)n2c1	·	?	?	·	·	·	11µM	7.9µM
CC1CCCN(C(=O)C2CCCN(c3cnc4nccnc4c3)C2)C1 (stereo not drawn)	·	·	–	·	·	·	·	·
CCCCN(C(=O)c1cc(CC)c(C)s1)c1c(N)n(CC(C)C)c(=O)[nH]c1=O	–	–	–	–	–	–	·	·
Clc1cccc(Cc2c(-c3ccco3)nc3ccc(Br)cn23)c1	·	11µM	11µM	·	·	·	?	?
CC1CCc2c(sc(Nc3nc4c(F)cccc4s3)c2C(N)=O)C1 (stereo not drawn)	–	–	45µM	10µM	–	?	8.9µM	14µM
Cc1ccc(/C=C/C(=O)N2CC(C)CC(C)C2)o1 (stereo not drawn)	–	27µM	?	8.9µM	?	50µM	?	32µM
CN(C)C(=S)N=Nc1[nH]c2ccccc2c1O	–	17µM	–	7.9µM	–	–	5.6µM	6.3µM
CC1(c2cccnc2)N(Cc2ccccc2)C(=O)OC12CCN(C(=O)c1cnccn1)CC2 (stereo not drawn)	·	·	–	·	·	·	·	·
CCOC(=O)N1CCN(C(=O)CSc2nnc(-c3ccc(C)c(C)c3)o2)CC1	–	–	–	–	–	–	·	·

Screening data (PubChem BioAssay)
